Assay results from PubChem BioAssay (Tox21).
Several values for one entry are separate records, joined by “and”; a condition that tells them apart may be missing. Identical values can stand only once. Inconclusive results are not listed. Activity calls are given as the source filed them. Unless noted, calls follow the shape of the dose curve; as a rule, active = well fitted curve in the direction sought with a large enough effect in the repeat runs; inconclusive = weak or mixed curves; inactive = no such curve, though single readings can be large; an effect the other way counts as inactive or inconclusive.

How the values were obtained:
[1] = qHTS assay to identify small molecule antagonists of the progesterone receptor (PR) signaling pathway - cell viability counter screen (AID 1346798); also: nearly all actives have a fitted effect of over 50% in size; also: potency is read from the fitted curve at half-maximal effect; as to activity change, negative = cytotoxicity: series mostly up to about 92 µM
In short: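 Viability was determined by ATP-based luminescence (CellTiter-Glo) in PR-UAS-bla HEK293T cells cultured in 2% charcoal-stripped serum and incubated 16 hr with compounds under R5020 stimulation.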

[2] = qHTS assay to identify small molecule antagonists of the TGF-beta/Smad signaling pathway - cell viability counter screen (AID 1346824); also: nearly all actives have a fitted effect of over 50% in size
In short: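 SBE-bla HEK 293T cells, incubated overnight, then compound plus 0.25 ng/mL TGF-beta1 (stock added) for 5 hr at 37 C. Viability was read in the same wells by CellTiter-Glo luminescence after 30 min at room temperature.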

[3] = qHTS assay to identify small molecule agonists of the TGF-beta/Smad signaling pathway - cell viability counter screen (AID 1346829); also: top concentration of the series differs between compounds; nearly all actives have a fitted effect of over 45% in size
In short: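 Same-well cytotoxicity: CellTiter-Glo added after the 2 hr room-temperature beta-lactamase substrate step, luminescence measured 30 min later; cells had 5 hr of compound at 37 C.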

[4] = qHTS assay to identify small molecule agonists of the TGF-beta/Smad signaling pathway (AID 1346859; active = well fitted activation curve with a large enough effect in the signal ratio in the repeat runs, not every such curve was filed as active; the % refers to the signal ratio; also: series mostly up to about 77 µM)
In short: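 Dual-wavelength fluorescence (460/530 nm emission) quantified beta-lactamase expression under the Smad binding element in HEK 293T cells following 5 hr compound treatment at 37 C.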

[5] = molecular target: Thyrotropin-releasing hormone receptor (Homo sapiens) (UniProt P34981); assay: qHTS assay to identify small molecule antagonists of the thyrotropin-releasing hormone receptor (TRHR) signaling pathway (AID 1346877; active = well fitted inhibition curve with a large enough effect in the repeat runs, not every such curve was filed as active; also: series mostly up to about 51 µM)
Chain of Thyrotropin-releasing hormone receptor (Homo sapiens) (P34981 whole entry, looked up): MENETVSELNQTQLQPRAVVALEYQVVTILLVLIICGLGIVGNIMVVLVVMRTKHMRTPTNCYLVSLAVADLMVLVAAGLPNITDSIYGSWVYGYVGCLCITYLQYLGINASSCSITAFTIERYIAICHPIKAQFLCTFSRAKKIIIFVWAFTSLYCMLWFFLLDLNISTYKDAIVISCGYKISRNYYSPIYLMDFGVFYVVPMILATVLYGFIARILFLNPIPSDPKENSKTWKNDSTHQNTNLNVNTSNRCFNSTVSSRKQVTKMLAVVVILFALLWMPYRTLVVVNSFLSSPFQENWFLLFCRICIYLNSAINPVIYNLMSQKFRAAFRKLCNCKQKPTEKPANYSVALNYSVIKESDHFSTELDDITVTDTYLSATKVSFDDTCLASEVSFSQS
In short: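 TRHR-expressing HEK293 cells loaded with calcium dye for 2 h at 37 C; compounds pre-incubated 5 min at room temperature before TRH challenge at 1 nM final. Intracellular calcium fluorescence read kinetically for 3 min; 15 concentrations in triplicate.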

[6] = molecular target: Thyrotropin-releasing hormone receptor (Homo sapiens) (UniProt P34981); assay: qHTS assay to identify small molecule agonists of the thyrotropin-releasing hormone receptor (TRHR) signaling pathway (AID 1346891; calls by dose curve; also: series mostly up to about 58 µM)
In short: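 Kinetic fluorescence (3 min, 1 s intervals) reported intracellular calcium after compound transfer onto TRHR-Hek293 cells pre-loaded with dye for 2 h at 37 °C.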

[7] = Human pregnane X receptor (PXR) small molecule agonists, qHTS cell viability counter screen (AID 1346977); also: nearly all actives have a fitted effect of over 50% in size; also: potency is read from the fitted curve at half-maximal effect
In short: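 HepG2 cells stably carrying the PXR-Luc reporter are cultured with 5% charcoal-stripped FBS and treated with compounds for 24hr. CellTiter-Fluor is added at 23hr and fluorescence is read after 1hr.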

[8] = Caspase-3/7 induction in HepG2 cells by small molecules, qHTS assay (AID 1346978); also: nearly all actives have a fitted effect of over 15% in size; also: potency is read from the fitted curve at half-maximal effect
In short: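 Wild-type HepG2 cells, 2,000/well, settled 5 hr at 37 C and 5% CO2, then compound-treated for 17 hr; caspase-3/7 activity read by luminescent Caspase-Glo 3/7 after 30 min at room temperature.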

[9] = Caspase-3/7 induction in CHO-K1 cells by small molecules, qHTS cell viability counter screen (AID 1346979); also: nearly all actives have a fitted effect of over 35% in size; also: potency is read from the fitted curve at half-maximal effect
In short: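 Seeding: 1,500 CHO-K1 cells/well. Rest: 5hr, 37C. Treatment: compounds in DMSO, 16hr. Read: CellTiter-Fluor, 1hr, fluorescence.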

[10] = Caspase-3/7 induction in CHO-K1 cells by small molecules, qHTS assay (AID 1346980); also: nearly all actives have a fitted effect of over 15% in size
In short: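 Wild-type CHO-K1 cells exposed to compounds for 17hr at 37 C, 5% CO2. Caspase-3/7 activity then measured by Caspase-Glo 3/7 luminescence after 30min at room temperature.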

[11] = Caspase-3/7 induction in HepG2 cells by small molecules, qHTS cell viability counter screen (AID 1346981); also: nearly all actives have a fitted effect of over 30% in size; also: potency is read from the fitted curve at half-maximal effect; as to activity change, negative = cytotoxicity: series mostly up to about 92 µM
In short: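 Wild-type HepG2 cells, 2,000/well, settled 5 hr at 37 C, 5% CO2 before compound addition. Viability read by CellTiter-Fluor fluorescence, reagent added after 16 hr compound exposure, then 1 hr at 37C, in the same wells as the caspase read.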

[12] = molecular target: Nuclear receptor subfamily 1 group I member 2 (Homo sapiens) (UniProt O75469); assay: Human pregnane X receptor (PXR) small molecule agonists, qHTS assay (AID 1346982); also: nearly all actives have a fitted effect of over 35% in size; also: potency is read from the fitted curve at half-maximal effect
Chain of Nuclear receptor subfamily 1 group I member 2 (Homo sapiens) (O75469 whole entry, looked up): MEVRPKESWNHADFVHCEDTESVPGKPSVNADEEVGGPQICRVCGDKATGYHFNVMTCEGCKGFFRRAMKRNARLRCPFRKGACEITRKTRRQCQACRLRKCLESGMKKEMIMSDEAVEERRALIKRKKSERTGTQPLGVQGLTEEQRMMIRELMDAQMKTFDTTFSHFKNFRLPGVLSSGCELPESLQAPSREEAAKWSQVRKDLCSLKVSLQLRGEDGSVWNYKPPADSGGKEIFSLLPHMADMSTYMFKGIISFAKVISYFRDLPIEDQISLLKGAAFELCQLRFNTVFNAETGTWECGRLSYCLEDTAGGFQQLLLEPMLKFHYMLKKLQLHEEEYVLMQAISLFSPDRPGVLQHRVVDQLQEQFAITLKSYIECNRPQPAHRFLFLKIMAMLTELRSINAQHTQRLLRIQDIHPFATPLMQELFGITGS
In short: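 PXR-Luc HepG2 reporter cells (CYP3A4-driven luciferase) in 5% charcoal-stripped FBS medium, plated 5 h before compound addition, then treated 24 h at 37C. Luciferase read by ONE-Glo luminescence after 30 min at room temperature.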

[13] = molecular target: Cytochrome P450 2D6 (Homo sapiens) (UniProt P10635); assay: Cytochrome P450 Family 2 Subfamily D Member 6 (CYP2D6) small molecule antagonists: luciferase reporter qHTS assay (AID 1671196); also: nearly all actives have a fitted effect of over 50% in size; also: potency is read from the fitted curve at half-maximal effect; as to activity change, negative = inhibition: series mostly up to about 120 µM
Chain of Cytochrome P450 2D6 (Homo sapiens) (P10635 whole entry, looked up): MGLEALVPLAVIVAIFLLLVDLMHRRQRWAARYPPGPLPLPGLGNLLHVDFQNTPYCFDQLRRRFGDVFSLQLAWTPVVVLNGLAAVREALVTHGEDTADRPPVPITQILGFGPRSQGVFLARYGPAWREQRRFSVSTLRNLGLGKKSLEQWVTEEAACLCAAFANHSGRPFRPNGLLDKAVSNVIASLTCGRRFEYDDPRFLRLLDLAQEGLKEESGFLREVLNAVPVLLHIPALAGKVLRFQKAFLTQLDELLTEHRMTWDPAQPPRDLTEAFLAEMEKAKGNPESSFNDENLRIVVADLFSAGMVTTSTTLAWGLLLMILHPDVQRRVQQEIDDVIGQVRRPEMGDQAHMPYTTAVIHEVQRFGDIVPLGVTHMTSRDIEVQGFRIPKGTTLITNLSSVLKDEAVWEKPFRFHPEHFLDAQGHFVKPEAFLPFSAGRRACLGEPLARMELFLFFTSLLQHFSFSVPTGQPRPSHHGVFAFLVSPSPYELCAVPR
In short: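 Cell-free P450-Glo system: CYP2D6 with proluciferin substrate was pre-incubated with compound for 10 min, then reacted with NADPH regeneration for 1 h at room temperature. Luciferin product was detected after 20 min, and data were reported as relative luminescence units.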

[14] = molecular target: Cytochrome P450 2C9 (Homo sapiens) (UniProt P11712); assay: Cytochrome P450 Family 2 Subfamily C Member 9 (CYP2C9) small molecule antagonists: luciferase reporter qHTS assay (AID 1671198); also: nearly all actives have a fitted effect of over 50% in size; also: potency is read from the fitted curve at half-maximal effect; as to activity change, negative = inhibition: series mostly up to about 120 µM
Chain of Cytochrome P450 2C9 (Homo sapiens) (P11712 whole entry, looked up): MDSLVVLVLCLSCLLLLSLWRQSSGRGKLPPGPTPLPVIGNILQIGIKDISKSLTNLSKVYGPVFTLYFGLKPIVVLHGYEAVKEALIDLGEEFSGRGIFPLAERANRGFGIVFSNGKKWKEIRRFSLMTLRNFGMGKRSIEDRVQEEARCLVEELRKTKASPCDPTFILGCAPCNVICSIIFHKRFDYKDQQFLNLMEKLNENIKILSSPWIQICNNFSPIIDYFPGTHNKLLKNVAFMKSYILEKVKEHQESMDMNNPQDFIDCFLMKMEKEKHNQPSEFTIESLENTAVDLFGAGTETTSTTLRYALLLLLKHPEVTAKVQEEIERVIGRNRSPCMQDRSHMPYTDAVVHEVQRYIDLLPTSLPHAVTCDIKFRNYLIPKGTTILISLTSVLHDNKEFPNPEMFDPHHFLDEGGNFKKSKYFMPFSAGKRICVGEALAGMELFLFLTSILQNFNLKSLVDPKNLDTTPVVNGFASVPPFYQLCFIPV
In short: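 P450-Glo proluciferin substrate with CYP2C9 enzyme; 10 min RT preincubation, then NADPH regeneration 1 h at 37C; luciferin detection reagent 20 min RT, luminescence in relative luminescence units.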

[15] = molecular target: Cytochrome P450 1A2 (Homo sapiens) (UniProt P05177); assay: Cytochrome P450 Family 1 Subfamily A Member 2 (CYP1A2) small molecule antagonists: luciferase reporter qHTS assay (AID 1671199); also: nearly all actives have a fitted effect of over 50% in size; also: potency is read from the fitted curve at half-maximal effect; as to activity change, negative = inhibition: series mostly up to about 120 µM
Chain of Cytochrome P450 1A2 (Homo sapiens) (P05177 whole entry, looked up): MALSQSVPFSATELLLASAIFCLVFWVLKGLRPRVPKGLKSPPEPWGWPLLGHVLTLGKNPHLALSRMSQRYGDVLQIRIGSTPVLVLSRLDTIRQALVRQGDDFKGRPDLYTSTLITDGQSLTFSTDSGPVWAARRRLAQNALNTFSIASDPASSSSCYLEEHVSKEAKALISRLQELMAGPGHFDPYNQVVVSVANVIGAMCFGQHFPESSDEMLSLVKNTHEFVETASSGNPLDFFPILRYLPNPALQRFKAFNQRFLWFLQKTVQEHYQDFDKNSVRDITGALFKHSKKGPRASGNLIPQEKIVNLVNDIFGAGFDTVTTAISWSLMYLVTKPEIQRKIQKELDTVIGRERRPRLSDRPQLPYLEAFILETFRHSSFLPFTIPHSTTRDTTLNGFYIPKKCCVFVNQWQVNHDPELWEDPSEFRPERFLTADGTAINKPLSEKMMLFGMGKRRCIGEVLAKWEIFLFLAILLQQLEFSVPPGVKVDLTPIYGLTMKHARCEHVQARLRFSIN
In short: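 P450-Glo CYP1A2 enzyme–proluciferin substrate mix with compound 10 min at room temperature, then NADPH regeneration 1 h at room temperature. Luciferin detection reagent added, luminescence read after 20 min; furafylline positive control.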

[16] = qHTS assay to identify small molecule agonists of the progesterone receptor (PR) signaling pathway - cell viability counter screen (AID 1346799; calls by dose curve; also: nearly all actives have a fitted effect of over 45% in size; also: potency is read from the fitted curve at half-maximal effect)
In short: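 Viability was scored by ATP luminescence (CellTiter-Glo, 30 min, room temperature) in the same wells used for the reporter readout, after 16 hr compound exposure of PR-UAS-bla HEK293T cells.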

[17] = molecular target: Cytochrome P450 2C19 (Homo sapiens) (UniProt P33261); assay: Cytochrome P450 Family 2 Subfamily C Member 19 (CYP2C19) small molecule antagonists: luciferase reporter qHTS assay (AID 1671197); also: nearly all actives have a fitted effect of over 65% in size; also: potency is read from the fitted curve at half-maximal effect; as to activity change, negative = inhibition: series mostly up to about 120 µM
Chain of Cytochrome P450 2C19 (Homo sapiens) (P33261 whole entry, looked up): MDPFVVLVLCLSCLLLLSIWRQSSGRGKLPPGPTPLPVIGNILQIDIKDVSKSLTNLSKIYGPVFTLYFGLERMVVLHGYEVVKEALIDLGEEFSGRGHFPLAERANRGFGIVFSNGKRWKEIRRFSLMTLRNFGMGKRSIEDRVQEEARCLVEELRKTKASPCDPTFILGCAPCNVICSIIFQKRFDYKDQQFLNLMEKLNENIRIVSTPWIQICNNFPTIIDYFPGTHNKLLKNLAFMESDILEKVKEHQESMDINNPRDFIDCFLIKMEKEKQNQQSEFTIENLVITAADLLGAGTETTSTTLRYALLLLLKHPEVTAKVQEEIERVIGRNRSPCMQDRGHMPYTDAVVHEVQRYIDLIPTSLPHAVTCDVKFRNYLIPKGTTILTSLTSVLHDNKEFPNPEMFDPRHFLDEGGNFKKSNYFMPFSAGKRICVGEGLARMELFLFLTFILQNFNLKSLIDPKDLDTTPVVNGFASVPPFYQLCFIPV
In short: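 Quantitative high-throughput screen of the Tox21 library using CYP2C19 with proluciferin substrate. Reaction: NADPH regeneration, 37C, 1 h, after 10 min compound preincubation at room temperature. Readout: luminescence.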

[18] = molecular target: Nuclear receptor subfamily 1 group I member 2 (Homo sapiens) (UniProt O75469); assay: CYP3A4 induction through human pregnane X receptor (PXR) by small molecules, qHTS assay (AID 1346984); also: nearly all actives have a fitted effect of over 40% in size; also: potency is read from the fitted curve at half-maximal effect
In short: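 DPX-2 HepG2 cells carrying a PXR response element and CYP3A4-promoter luciferase construct, treated with compounds 24 hr at 37C. Then P450-Glo CYP3A4 Luciferin-IPA substrate (3uM final) for 3 hr at 37C, One-Glo added, luminescence read.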

[19] = molecular target: Nuclear receptor subfamily 1 group I member 2 (Rattus norvegicus) (UniProt Q9R1A7); assay: Rat pregnane X receptor (rPXR) activation by small molecules, qHTS assay (AID 1346983); details: rPXR luciferase reporter cells, One-Glo luminescence, 24 h; max activation: active compounds read high; also: nearly all actives have a fitted effect of over 20% in size
Chain of Nuclear receptor subfamily 1 group I member 2 (Rattus norvegicus) (Q9R1A7 whole entry, looked up): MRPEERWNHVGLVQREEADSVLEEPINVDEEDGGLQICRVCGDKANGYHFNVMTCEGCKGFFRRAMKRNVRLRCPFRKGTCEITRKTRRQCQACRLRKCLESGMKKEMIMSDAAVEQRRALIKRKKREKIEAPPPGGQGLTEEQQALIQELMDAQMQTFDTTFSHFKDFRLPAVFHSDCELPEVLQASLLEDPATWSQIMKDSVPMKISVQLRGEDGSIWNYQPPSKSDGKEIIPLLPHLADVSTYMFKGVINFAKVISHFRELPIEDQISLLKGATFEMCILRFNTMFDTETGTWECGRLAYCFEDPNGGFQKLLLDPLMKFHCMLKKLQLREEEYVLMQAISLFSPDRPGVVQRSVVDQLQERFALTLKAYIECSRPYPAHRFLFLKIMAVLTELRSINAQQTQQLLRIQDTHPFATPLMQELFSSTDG
In short: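 Cell-based rPXR activation assay: rPXR cells, 2,000 per well, rested 5hr at 37 C, then exposed to compounds in DMSO for 24 hr at 37 C. Luciferase activity read by One-Glo luminescence after 30 min at room temperature.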
% is scaled to controls: 0 for no effect and ±100 for the full control effect.

CC(C)(C)c1cc(CCC(=O)NCCCCCCNC(=O)CCc2cc(C(C)(C)C)c(O)c(C(C)(C)C)c2)cc(C(C)(C)C)c1O
inactive: Potency [1] | Potency [2] | Potency [3] | Potency [4] | Potency [5] | Potency [6] | Potency [7] | Potency [8] | Potency [9] | Potency [10] | Potency [11] | Potency [12] | Potency [13] | Potency [15]
active: Potency [14] 1.42 µM

CCN(CC)CCOc1ccc(C(O)(Cc2ccc(Cl)cc2)c2ccc(C)cc2)cc1 (configuration not stated)
inactive: Potency [4] | Potency [5] | Potency [6] | Potency [13] | Potency [15]
active: Potency [1] 26.6 µM | Potency [16] 23.7 µM | Potency [7] 26.6 µM | Potency [8] 33.5 µM | Potency [9] 26.6 µM | Potency [12] 9.44 µM | Potency [17] 38.9 µM | Potency [14] 38.9 µM

CC(O)C#CC(C)O (configuration not stated)
inactive: Potency [1] | Potency [16] | Potency [4] | Potency [5] | Potency [6] | Potency [8] | Potency [10] | Potency [11] | Potency [14]
active: Potency [9] 27 µM | Potency [12] 24.1 µM | Potency [13] 35.2 µM

O=S(=O)(O)c1cc(S(=O)(=O)O)c2ccc3c(S(=O)(=O)O)cc(S(=O)(=O)O)c4ccc1c2c43
inactive: activity change, negative = cytotoxicity [1] -15.6% [at 18.9 µM] | activity change, negative = cytotoxicity [16] -11.2% [at 19 µM] | activity change, negative = cytotoxicity [3] 10.3% [at 15.8 µM] | activation [4] 1.38% [at 15.8 µM] | activity, negative = inhibition [5] -5.39% [at 10.5 µM] | activation [6] -0.321% [at 11.8 µM] | activity change, negative = cytotoxicity [7] 3.17% [at 19 µM] | caspase activation [8] 0.784% [at 19 µM] | activity change, negative = cytotoxicity [9] 5.57% [at 19 µM] | caspase-3/7 activation [10] -0.007% [at 19 µM] | activity change, negative = cytotoxicity [11] 6.28% [at 19 µM] | activation [12] -3.44% [at 19 µM] | activity change, negative = inhibition [13] -11.8% [at 23.6 µM] | activity change, negative = inhibition [17] -18.9% [at 23.6 µM] | activity change, negative = inhibition [14] -1.93% [at 23.6 µM] | activity change, negative = inhibition [15] -17.6% [at 23.6 µM]

COc1cccc(CCc2ccccc2OCC(CN(C)C)OC(=O)CCC(=O)O)c1 (configuration not stated)
inactive: Potency [2] | Potency [3] | Potency [4] | Potency [5] | Potency [6] | Potency [8] | Potency [9] | Potency [10] | Potency [11] | Potency [12] | Potency [14]
active: Potency [1] 13.3 µM | Potency [7] 26.6 µM | Potency [18] 12.6 µM | Potency [13] 0.692 µM | Potency [17] 34.7 µM | Potency [15] 30.9 µM

C(=C/c1ccccc1)/c1ccccc1
inactive: Potency [1] | Potency [2] | Potency [3] | Potency [4] | Potency [5] | Potency [6] | Potency [7] | Potency [8] | Potency [9] | Potency [10] | Potency [12] | Potency [13] | Potency [17] | Potency [14] | Potency [15]

CC(C)(C)c1n[nH]c(=O)n(N)c1=O
inactive: Potency [1] | Potency [2] | Potency [3] | Potency [4] | Potency [5] | Potency [6] | Potency [8] | Potency [9] | Potency [10] | Potency [11] | Potency [12] | Potency [13] | Potency [17] | Potency [14] | Potency [15]

O=C1NC2CCCCN2C12CCN(CCCN1c3ccccc3CCc3ccc(Cl)cc31)CC2 (configuration not stated)
active: Potency [1] 26.6 µM | Potency [16] 23.7 µM | Potency [8] 29.8 µM | Potency [9] 26.6 µM | Potency [11] 29.8 µM | Potency [13] 7.76 µM
inactive: Potency [2] | Potency [5] | Potency [6] | Potency [12] | Potency [14] | Potency [15]

COc1cccc(OC)c1O
inactive: Potency [1] | Potency [2] | Potency [3] | Potency [4] | Potency [5] | Potency [6] | Potency [7] | Potency [8] | Potency [9] | Potency [10] | Potency [11] | Potency [12]
active: Potency [13] 6.33 µM | Potency [17] 39.9 µM | Potency [15] 35.6 µM

CCCCCCCCC(C)=O
inactive: Potency [1] | Potency [2] | Potency [3] | Potency [4] | Potency [5] | Potency [6] | Potency [7] | Potency [9] | Potency [10] | Potency [11] | Potency [12] | Potency [13] | Potency [17] | Potency [14] | Potency [15]

CCCCCCOc1ccc(O)cc1
active: Potency [9] 61.1 µM | Potency [12] 48.6 µM | Potency [13] 79.6 µM | Potency [17] 20 µM | Potency [14] 39.9 µM | Potency [15] 39.9 µM
inactive: Potency [1] | Potency [2] | Potency [3] | Potency [4] | Potency [5] | Potency [6] | Potency [8] | Potency [10]

Cc1nc(Nc2ncc(C(=O)Nc3c(C)cccc3Cl)s2)cc(N2CCN(CCO)CC2)n1
inactive: Potency [1] | Potency [2] | Potency [3] | Potency [4] | Potency [5] | Potency [6] | Potency [10] | Potency [18] | Potency [13] | Potency [15]
active: Potency [7] 9.44 µM | Potency [9] 13.3 µM | Potency [11] 18.8 µM | Potency [12] 1.06 µM

CN(C)CCN1CCOCC1
inactive: Potency [1] | Potency [2] | Potency [3] | Potency [4] | Potency [5] | Potency [6] | Potency [7] | Potency [8] | Potency [9] | Potency [10] | Potency [11] | Potency [12] | Potency [17] | Potency [14] | Potency [15]

C[C@H]1O[C@@H](O[C@H]2[C@@H](O)C[C@H](O[C@H]3[C@@H](O)C[C@H](O[C@H]4CC[C@@]5(C)[C@H](CC[C@@H]6[C@@H]5C[C@@H](O)[C@]5(C)[C@@H](C7=CC(=O)OC7)CC[C@]65O)C4)O[C@@H]3C)O[C@@H]2C)C[C@H](O)[C@@H]1O
active: Potency [1] 86.4 nM and 121 nM | Potency [16] 122 nM and 191 nM
inactive: Potency [7] | Potency [9] | Potency [10] | Potency [11] | max activation [19] -1.12%

Oc1ccc(-c2ccc(O)cc2)cc1
inactive: Potency [1] | Potency [16] | Potency [3] | Potency [4] | Potency [5] | Potency [6] | Potency [8] | Potency [10] | Potency [17] | Potency [14]
active: Potency [12] 48.9 µM | Potency [15] 28.4 µM
